# Experimental data as given in ChEMBL document CHEMBL2218924, “A broad activity screen in support of a chemogenomic map for kinase signalling research and drug discovery” (Biochem J, 2013).
# What was measured:
# [1] = biological target: T1, Ephrin type-B receptor 1 (Homo sapiens) (UniProt P54762); conditions: at 10 µM
# T1 sequence (whole entry): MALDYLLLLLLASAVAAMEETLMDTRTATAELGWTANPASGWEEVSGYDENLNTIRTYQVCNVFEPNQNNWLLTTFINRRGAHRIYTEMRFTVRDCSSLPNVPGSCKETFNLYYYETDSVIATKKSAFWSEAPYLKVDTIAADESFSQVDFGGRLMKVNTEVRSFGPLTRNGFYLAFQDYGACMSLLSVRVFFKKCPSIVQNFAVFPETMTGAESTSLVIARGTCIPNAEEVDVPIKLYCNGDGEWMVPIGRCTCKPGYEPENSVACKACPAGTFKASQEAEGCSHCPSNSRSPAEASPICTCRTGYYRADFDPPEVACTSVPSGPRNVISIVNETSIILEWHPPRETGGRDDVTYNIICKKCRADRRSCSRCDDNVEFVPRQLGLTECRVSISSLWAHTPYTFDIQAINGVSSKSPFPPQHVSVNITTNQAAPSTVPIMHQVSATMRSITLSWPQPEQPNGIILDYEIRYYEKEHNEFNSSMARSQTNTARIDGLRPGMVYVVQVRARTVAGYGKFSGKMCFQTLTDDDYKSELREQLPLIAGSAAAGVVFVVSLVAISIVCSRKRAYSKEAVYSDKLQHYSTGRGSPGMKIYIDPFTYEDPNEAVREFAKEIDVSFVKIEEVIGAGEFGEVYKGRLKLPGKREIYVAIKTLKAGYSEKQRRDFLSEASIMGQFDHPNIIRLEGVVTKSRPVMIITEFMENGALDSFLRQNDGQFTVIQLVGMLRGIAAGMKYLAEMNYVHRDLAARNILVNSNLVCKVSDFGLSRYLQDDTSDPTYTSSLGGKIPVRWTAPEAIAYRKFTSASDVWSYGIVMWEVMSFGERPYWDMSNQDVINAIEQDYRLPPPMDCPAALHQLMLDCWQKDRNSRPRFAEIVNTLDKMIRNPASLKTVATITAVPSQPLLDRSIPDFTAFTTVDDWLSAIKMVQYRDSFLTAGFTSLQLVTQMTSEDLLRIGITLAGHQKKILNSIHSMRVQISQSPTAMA
# [2] = biological target: T2, Ephrin type-B receptor 2 (Homo sapiens) (UniProt P29323); conditions: at 1 µM
# T2 sequence (whole entry): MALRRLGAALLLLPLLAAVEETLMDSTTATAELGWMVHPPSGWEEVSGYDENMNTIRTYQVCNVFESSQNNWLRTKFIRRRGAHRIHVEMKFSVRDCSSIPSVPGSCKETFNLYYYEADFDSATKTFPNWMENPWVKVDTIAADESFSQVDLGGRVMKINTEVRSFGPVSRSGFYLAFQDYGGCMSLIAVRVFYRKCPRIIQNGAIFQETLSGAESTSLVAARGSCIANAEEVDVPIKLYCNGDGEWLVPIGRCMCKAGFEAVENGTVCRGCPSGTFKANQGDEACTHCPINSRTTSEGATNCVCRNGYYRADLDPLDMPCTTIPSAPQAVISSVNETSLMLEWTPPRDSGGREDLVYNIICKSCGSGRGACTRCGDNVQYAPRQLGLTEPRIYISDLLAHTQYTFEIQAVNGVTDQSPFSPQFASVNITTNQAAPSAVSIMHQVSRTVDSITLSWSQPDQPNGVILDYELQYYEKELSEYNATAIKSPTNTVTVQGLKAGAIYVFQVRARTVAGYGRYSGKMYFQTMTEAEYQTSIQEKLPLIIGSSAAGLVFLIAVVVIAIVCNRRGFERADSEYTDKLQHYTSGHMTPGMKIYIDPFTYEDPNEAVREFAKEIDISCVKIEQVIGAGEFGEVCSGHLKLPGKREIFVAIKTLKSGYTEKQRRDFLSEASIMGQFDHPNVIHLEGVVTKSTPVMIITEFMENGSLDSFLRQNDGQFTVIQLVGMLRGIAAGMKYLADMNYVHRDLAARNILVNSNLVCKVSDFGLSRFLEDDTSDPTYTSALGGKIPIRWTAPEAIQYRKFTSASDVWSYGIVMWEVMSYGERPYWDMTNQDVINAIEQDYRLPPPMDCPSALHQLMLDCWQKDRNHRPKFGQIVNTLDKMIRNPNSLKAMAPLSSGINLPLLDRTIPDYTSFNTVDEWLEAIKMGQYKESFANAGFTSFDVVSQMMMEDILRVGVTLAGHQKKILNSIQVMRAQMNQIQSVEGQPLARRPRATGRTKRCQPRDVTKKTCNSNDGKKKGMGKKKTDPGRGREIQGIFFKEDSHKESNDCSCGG
# [3] = biological target: T2, Ephrin type-B receptor 2 (Homo sapiens); conditions: at 10 µM
# [4] = biological target: T3, Ephrin type-B receptor 3 (Homo sapiens) (UniProt P54753); conditions: at 1 µM
# T3 sequence (whole entry): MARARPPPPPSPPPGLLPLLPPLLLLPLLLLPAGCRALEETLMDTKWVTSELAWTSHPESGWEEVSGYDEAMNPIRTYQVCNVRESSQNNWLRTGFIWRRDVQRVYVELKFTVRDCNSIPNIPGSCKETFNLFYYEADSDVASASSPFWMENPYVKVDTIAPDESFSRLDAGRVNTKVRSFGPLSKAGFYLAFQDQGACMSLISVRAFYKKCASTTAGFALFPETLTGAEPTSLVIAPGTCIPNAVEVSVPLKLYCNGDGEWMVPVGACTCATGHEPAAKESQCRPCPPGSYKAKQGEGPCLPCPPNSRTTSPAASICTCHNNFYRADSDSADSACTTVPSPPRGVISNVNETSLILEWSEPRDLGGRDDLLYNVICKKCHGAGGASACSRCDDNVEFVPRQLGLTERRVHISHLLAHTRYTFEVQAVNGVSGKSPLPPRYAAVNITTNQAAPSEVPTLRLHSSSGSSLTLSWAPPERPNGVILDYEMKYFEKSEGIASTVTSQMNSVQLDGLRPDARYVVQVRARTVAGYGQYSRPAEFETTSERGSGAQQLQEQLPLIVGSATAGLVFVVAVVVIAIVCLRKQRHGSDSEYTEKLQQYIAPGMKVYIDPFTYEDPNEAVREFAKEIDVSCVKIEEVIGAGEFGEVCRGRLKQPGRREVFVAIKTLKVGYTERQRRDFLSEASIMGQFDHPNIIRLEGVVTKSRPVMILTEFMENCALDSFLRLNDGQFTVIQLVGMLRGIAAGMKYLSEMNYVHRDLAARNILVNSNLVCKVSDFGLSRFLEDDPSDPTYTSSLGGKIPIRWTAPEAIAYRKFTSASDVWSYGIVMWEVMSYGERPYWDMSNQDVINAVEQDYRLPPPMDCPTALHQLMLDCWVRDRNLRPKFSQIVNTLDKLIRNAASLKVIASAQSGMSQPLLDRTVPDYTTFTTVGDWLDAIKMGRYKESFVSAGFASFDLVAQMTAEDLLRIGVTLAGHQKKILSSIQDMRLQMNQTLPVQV
# [5] = biological target: T3, Ephrin type-B receptor 3 (Homo sapiens); conditions: at 10 µM
# [6] = biological target: T4, Ephrin type-B receptor 4 (Homo sapiens) (UniProt P54760); conditions: at 1 µM
# T4 sequence (whole entry): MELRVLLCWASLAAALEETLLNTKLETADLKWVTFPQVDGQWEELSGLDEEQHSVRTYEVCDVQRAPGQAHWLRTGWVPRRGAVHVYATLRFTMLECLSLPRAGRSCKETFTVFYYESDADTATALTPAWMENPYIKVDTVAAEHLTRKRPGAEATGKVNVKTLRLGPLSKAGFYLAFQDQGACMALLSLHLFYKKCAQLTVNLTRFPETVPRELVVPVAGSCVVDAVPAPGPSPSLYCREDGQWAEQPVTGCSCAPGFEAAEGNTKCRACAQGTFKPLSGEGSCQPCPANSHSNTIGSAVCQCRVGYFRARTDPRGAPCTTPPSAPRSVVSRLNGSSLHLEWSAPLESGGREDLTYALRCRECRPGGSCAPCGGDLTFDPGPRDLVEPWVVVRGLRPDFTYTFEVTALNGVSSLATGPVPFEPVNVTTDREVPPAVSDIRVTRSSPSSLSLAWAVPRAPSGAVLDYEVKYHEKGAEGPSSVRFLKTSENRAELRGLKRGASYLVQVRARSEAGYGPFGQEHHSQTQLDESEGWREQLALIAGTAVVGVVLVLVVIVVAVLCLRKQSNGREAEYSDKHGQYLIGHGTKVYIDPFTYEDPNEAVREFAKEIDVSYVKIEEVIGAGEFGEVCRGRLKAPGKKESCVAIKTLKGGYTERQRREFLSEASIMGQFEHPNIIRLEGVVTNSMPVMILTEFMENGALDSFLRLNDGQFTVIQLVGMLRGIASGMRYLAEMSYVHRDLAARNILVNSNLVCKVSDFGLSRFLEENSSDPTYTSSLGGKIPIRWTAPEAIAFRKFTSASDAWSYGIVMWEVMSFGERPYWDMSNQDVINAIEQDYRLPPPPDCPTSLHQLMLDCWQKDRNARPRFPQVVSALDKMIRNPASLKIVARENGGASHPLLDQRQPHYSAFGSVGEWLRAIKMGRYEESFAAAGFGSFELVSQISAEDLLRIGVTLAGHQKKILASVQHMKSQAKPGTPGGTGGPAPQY
# [7] = biological target: T4, Ephrin type-B receptor 4 (Homo sapiens); conditions: at 10 µM
# [8] = biological target: Receptor tyrosine-protein kinase erbB-4 (Homo sapiens) (UniProt Q15303); conditions: at 1 µM
# [9] = biological target: Receptor tyrosine-protein kinase erbB-4 (Homo sapiens) (UniProt Q15303); conditions: at 10 µM
# [10] = biological target: Focal adhesion kinase 1 (Homo sapiens) (UniProt Q05397); conditions: at 1 µM
# Sequence of Focal adhesion kinase 1 (Homo sapiens) (Q05397 2-1052 limits assumed): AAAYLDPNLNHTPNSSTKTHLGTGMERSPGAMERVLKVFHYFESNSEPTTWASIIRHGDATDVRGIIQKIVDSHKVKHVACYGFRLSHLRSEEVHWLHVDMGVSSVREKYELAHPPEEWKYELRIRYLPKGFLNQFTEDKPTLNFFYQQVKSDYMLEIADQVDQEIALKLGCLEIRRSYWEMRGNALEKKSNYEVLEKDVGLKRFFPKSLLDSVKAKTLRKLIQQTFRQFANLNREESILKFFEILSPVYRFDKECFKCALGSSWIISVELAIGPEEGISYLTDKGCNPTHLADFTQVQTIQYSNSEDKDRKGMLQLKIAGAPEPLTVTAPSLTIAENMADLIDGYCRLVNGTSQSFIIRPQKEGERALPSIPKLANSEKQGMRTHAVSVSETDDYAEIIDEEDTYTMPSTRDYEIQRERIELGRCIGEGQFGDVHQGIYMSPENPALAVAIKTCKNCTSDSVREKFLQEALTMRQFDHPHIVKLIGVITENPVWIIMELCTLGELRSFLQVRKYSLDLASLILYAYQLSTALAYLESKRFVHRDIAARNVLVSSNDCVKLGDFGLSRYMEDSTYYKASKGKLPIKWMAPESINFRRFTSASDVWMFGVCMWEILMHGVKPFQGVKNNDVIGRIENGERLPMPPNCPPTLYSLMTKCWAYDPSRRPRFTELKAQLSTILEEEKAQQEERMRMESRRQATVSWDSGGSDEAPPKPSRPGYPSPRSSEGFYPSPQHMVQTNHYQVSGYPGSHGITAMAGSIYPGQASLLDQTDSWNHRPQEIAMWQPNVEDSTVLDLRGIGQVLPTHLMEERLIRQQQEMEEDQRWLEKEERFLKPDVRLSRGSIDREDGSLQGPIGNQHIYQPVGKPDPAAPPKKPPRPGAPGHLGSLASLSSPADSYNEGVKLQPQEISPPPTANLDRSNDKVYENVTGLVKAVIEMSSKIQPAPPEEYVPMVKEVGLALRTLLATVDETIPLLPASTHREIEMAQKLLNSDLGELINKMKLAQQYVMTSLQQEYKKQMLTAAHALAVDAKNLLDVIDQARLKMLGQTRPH
# Sequence of Receptor tyrosine-protein kinase erbB-4 (Homo sapiens) (Q15303 whole entry): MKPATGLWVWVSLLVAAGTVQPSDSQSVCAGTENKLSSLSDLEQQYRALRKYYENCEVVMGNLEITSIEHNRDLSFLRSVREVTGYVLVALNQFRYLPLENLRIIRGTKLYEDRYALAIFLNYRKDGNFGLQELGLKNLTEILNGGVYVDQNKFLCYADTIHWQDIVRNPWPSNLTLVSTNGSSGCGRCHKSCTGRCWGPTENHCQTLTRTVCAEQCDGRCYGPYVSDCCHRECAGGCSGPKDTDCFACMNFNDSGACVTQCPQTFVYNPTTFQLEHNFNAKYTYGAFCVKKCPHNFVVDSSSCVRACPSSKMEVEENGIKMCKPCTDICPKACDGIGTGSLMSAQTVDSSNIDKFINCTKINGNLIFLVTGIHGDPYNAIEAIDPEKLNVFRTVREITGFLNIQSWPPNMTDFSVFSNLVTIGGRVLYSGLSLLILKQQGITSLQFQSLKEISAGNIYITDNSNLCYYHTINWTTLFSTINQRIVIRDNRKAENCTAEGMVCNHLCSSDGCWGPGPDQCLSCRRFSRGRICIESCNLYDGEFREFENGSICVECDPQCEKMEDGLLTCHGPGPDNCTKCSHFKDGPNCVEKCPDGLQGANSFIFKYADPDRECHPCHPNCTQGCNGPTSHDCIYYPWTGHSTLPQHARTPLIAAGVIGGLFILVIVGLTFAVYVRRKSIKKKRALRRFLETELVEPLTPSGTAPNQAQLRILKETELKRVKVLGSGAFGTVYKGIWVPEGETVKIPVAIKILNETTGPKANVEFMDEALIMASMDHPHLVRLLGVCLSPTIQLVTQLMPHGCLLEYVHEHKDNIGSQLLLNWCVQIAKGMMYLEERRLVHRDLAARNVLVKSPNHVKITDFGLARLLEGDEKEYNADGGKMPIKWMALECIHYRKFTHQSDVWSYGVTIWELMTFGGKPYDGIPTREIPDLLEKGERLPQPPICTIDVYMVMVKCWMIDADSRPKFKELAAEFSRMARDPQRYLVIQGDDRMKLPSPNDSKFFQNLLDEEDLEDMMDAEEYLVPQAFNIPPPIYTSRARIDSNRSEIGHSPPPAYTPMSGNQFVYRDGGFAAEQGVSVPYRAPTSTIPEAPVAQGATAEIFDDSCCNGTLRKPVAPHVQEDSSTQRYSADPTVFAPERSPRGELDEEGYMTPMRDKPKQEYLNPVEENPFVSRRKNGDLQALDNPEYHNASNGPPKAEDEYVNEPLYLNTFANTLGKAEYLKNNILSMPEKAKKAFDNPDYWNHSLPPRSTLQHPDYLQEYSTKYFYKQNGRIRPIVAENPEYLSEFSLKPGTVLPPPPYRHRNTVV
compound,measurement,setting,value
O=C1NC(=O)c2cc(Nc3ccc(F)cc3)c(Nc3ccc(F)cc3)cc21,residual activity,[1],60%
same,residual activity,[2],105%
same,residual activity,[3],69%
same,residual activity,[4],100% (inactive)
same,residual activity,[5],105%
same,residual activity,[6],95%
same,residual activity,[7],56%
same,residual activity,[8],87%
same,residual activity,[9],35%
same,residual activity,[10],137%
